MCF10A rerep – inducers of DNA re-replication in MCF 10A breast cells; MCF 10A DNA re-replication, Hoechst nuclear intensity, 48 h; 2.9% of 350,000 active; Potency, µM (top dose mostly 46.1 µM), hits mostly activators; AID 624296; further: nearly all actives have a fitted effect of over 50% in size
SW480 rereplic – induces DNA re-replication in SW480 colon adenocarcinoma cells; 1.8% of 340,000 active; Potency, µM (top dose mostly 46.1 µM), usual class: activators; AID 624297; SW480 DNA re-replication, Hoechst DNA content imaging, 48 h; further: nearly all actives have a fitted effect of over 55% in size
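Cells (250 per well) received 23 nL compound or DMSO by pin tool and were kept 48 hr at 37 C, 5% CO2. Nuclei were then stained with Hoechst for 40 min and scanned for DNA content.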
KB-V1 cytotox – kills drug-selected multidrug resistant KB-V1 cells. 3.4% of 400,000 active. Potency, µM (titrated, usually from 46.1 µM), usual class: cytotoxic. KB-V1 MDR cells viability, CellTiter-Glo, 72 h; further: nearly all actives have a fitted effect of over 60% in size
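KB-V1 cells (P-gp-expressing MDR subline of KB-3-1) in phenol-red-free DMEM with 10% FBS were exposed to library compounds over a concentration series for 72 h at 37 degrees C. Viability read by CellTiter-Glo luminescence; concentration-effect curves fitted after normalization.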
KB-3-1 cytotox – KB-3-1 parental cell cytotoxicity. KB-3-1 viability, CellTiter-Glo ATP luminescence, 72 h. Potency, µM (series often up to 46.1 µM), most hits filed as cytotoxic. 1.4% of 400,000 active; further: nearly all actives have a fitted effect of over 60% in size
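Screening of KB-3-1 cells (DMEM, 10% FBS, phenol-red free) ran from lowest to highest compound concentration; after 72 h at 37 °C viability was read luminescently and curves fitted.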
VP16 counter – counter-screen for ROR gamma inhibitors: Gal4-VP16 reporter; 3.5% of 310,000 active; Drosophila S2 Gal4-VP16 UAS-luciferase, luminescence, 20 h; Potency, µM (highest dose often 53.6 µM), usual class: inhibitors;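 further: Gal4-VP16 expression switched on by copper sulfate through the metallothionein promoter; nearly all actives have a fitted effect of over 50% in size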
RORg inh – ROR gamma (mouse) transcription inhibition; Drosophila S2 Gal4-RORgamma UAS-luciferase reporter, 20 h; P51450; Potency, µM (titrated, usually from 53.6 µM), actives largely listed as inhibitors; 5.4% of 310,000 active; AID 2551; further: nearly all actives have a fitted effect of over 60% in size
Target sequence (P51450 whole entry, looked up, the tested form may be a part): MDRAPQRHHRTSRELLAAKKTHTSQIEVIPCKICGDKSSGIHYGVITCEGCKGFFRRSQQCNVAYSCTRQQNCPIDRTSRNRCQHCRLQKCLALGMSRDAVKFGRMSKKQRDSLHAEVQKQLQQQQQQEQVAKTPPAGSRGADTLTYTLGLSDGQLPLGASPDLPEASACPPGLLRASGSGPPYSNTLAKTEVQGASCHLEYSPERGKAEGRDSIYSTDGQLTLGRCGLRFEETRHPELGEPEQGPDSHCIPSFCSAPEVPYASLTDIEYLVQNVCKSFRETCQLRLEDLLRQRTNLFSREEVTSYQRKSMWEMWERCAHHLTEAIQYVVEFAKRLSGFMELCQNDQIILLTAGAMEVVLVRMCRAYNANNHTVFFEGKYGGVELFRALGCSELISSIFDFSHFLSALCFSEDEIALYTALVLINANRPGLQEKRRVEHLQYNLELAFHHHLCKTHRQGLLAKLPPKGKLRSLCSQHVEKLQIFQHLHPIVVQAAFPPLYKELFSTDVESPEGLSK
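Stably transfected Drosophila Schneider cells are the test system, with ROR gamma fused to Gal4 and luciferase under UAS control; luminescence is read after 20 hr of 700 uM copper sulfate induction at ambient temperature.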
Large screens that a line does not name were inactive; ! = a repeat was not active. Compounds with a hit are over-represented: about 10% of the library has one in this group of screens. The call rests on the fitted dose curve; in most records, active means well fitted curve in the direction sought with a large enough effect; inconclusive means small, poorly fitted or top-dose-only effect, or another doubt; inactive means no such curve, though single readings can be large; an effect the other way counts as inactive or inconclusive.

COc1cccc(/C=N/NC(=O)NC2CCCCC2)c1O	VP16 counter 8.9µM, RORg inh 6.3µM
Cc1cccn2c(=O)c3cc(C(=O)NCC4CCCO4)c(=N)n(CCN4CCOCC4)c3nc12 (stereo not given)	MCF10A rerep 15µM, SW480 rereplic 16µM
CCOc1ccccc1NC(=O)C1CCN(S(=O)(=O)c2ccc3c(c2)CCCN3C(C)=O)CC1	none (no result: MCF10A rerep, SW480 rereplic, VP16 counter, RORg inh)
N#Cc1c(-n2cccc2/C=N/O)sc2c1CCCC2	KB-V1 cytotox 23.1µM
S=c1[nH]nc(COc2ccccc2)n1/N=C/c1ccncc1	RORg inh 10µM
CC[C@H](C)[C@H](NC(=O)[C@H](CC(=O)O)NC(=O)[C@H](CC(C)C)NC(=O)[C@H](Cc1cnc[nH]1)NC(=O)[C@H](C)NC(=O)[C@H](Cc1ccccc1)NC(=O)[C@H](Cc1ccc(O)cc1)NC(=O)[C@@H](NC(=O)[C@H](C)NC(=O)[C@H](CCC(=O)O)NC(=O)[C@H](CCCCN)NC(=O)[C@H](CC(=O)O)NC(=O)[C@H](CCSC)NC(=O)[C@H](CC(C)C)NC(C)=O)C(C)C)C(=O)N[C@H](C(=O)N[C@@H](Cc1c[nH]c2ccccc12)C(=O)O)[C@@H](C)CC	none (no result: MCF10A rerep, SW480 rereplic, KB-V1 cytotox, KB-3-1 cytotox)
CN(Cc1ccccc1)C(=O)CSc1cc(=O)n(C)c2ccccc12	KB-V1 cytotox inconclusive, VP16 counter inconclusive
CN(C)c1ccc(/C=C/c2c3c(nc4ccccc24)CCCC3)cc1	none (no result: MCF10A rerep, SW480 rereplic, VP16 counter, RORg inh)
CCOc1ccc(/C=N/n2c(COc3ccccc3)n[nH]c2=S)cc1OC	none
Cc1cc(C)nc(NC(=O)/C=C/c2ccc(Cl)cc2Cl)c1	MCF10A rerep inconclusive, KB-V1 cytotox 9.2µM
Cc1ccccc1NC(=O)CSc1nc2cc3c(cc2cc1C)CCC3	MCF10A rerep inconclusive, SW480 rereplic 6.51µM, KB-3-1 cytotox inconclusive
COc1cc2c3c(c1)C(C)=CC(C)(C)N3C(=O)C2=O	MCF10A rerep inconclusive, SW480 rereplic 10µM
COc1ccc(CNS(=O)(=O)c2ccc(Br)s2)cc1	none
CN(C)c1ncnc2c1ncn2[C@H]1CN(Cc2cccnc2)C[C@@H](CO)O1	none (no result: MCF10A rerep, SW480 rereplic, VP16 counter, RORg inh)
Cc1nn(-c2ccccc2)c2sc(C(=O)NC3CCCCC3)cc12	none
O=c1c(-c2ccco2)nc2ccccc2n1C(c1ccccc1)c1nc2ccccc2[nH]1 (stereo not given)	KB-V1 cytotox inconclusive (no result: MCF10A rerep, SW480 rereplic, VP16 counter, RORg inh)
CCc1cc2c(Sc3nc4ccccc4s3)ncnc2s1	MCF10A rerep inconclusive, SW480 rereplic inconclusive, KB-V1 cytotox inconclusive, KB-3-1 cytotox 11.6µM, VP16 counter inconclusive, RORg inh 8.91µM
O=C(/C=C/c1ccc(N2CCC(c3ccccc3)=N2)cc1)c1ccccc1	MCF10A rerep 6.51µM, SW480 rereplic inconclusive
Cc1ccc(NC(=O)CSc2nc3ccccc3c(=O)n2CCCN2CCCCC2)cc1C	MCF10A rerep 14.6µM, SW480 rereplic inconclusive, KB-V1 cytotox inconclusive, KB-3-1 cytotox inconclusive, VP16 counter inconclusive, RORg inh inconclusive
Cc1nc2cc(NC(=O)Nc3nccs3)ccc2n1C	VP16 counter 10µM, RORg inh inconclusive
COc1ccc(CCn2c(C)cc(C(=O)CCl)c2C)cc1OC	MCF10A rerep 6.51µM, SW480 rereplic 5.8µM, KB-V1 cytotox inconclusive, KB-3-1 cytotox inconclusive, VP16 counter 20µM, RORg inh 11.2µM
COc1ccc(CCNC(=O)C2CCCN(Cc3nc(-c4ccccc4C)oc3C)C2)cc1OC (stereo not given)	KB-V1 cytotox 16µM, VP16 counter inconclusive
COC(=O)c1cc(NC(=O)Nc2ccc3snnc3c2)cc(C(=O)OC)c1	none (no result: MCF10A rerep, SW480 rereplic, VP16 counter, RORg inh)
Cc1ccc(C(=O)N2CCN(Cc3ccccc3)CC2)o1	none
C/C(=N\NC(=O)c1ccccc1)c1cc2cc([N+](=O)[O-])ccc2oc1=O	VP16 counter 5µM, RORg inh 7.9µM
O=C1c2oc3ccc(Cl)cc3c(=O)c2C(c2ccccn2)N1CCCN1CCOCC1 (stereo not given)	VP16 counter inconclusive, RORg inh 22µM
CCn1c(SCC(=O)N2CCN(c3ccc(Cl)cc3)CC2)nc2ccccc2c1=O	KB-V1 cytotox 2.6µM
CC(=O)Oc1cc2c(cc1Cl)C(c1cccs1)CC1(CC(C)(C)NC(=S)N1)O2 (stereo not given)	KB-3-1 cytotox inconclusive, VP16 counter inconclusive, RORg inh 10µM
CC[C@H](C)[C@H](NC(=O)[C@H](Cc1ccc(O)cc1)NC(=O)[C@@H]1CCCN1C(=O)[C@H](CCCN=C(N)N)NC(=O)[C@H](CCCN=C(N)N)NC(=O)[C@@H]1CCCN1C(=O)[C@H](CCCCN)NC(=O)[C@H](CC(N)=O)NC(=O)[C@H](CCC(N)=O)NC(=O)[C@H](Cc1ccc(O)cc1)NC(=O)[C@H](CC(C)C)NC(=O)[C@@H]1CCC(=O)N1)C(=O)N[C@@H](CC(C)C)C(=O)O	none (no result: MCF10A rerep, SW480 rereplic, KB-V1 cytotox, KB-3-1 cytotox)
C=C1CCN(C(CC(C)C)C(=O)NCc2ccc(Cl)cc2)S(=O)(=O)c2ccccc21 (stereo not given)	none (no result: MCF10A rerep, SW480 rereplic, KB-V1 cytotox, KB-3-1 cytotox)
CCOC(=O)Cc1ccc(NC(=O)n2ncc3cc(Cl)ccc32)cc1	KB-V1 cytotox inconclusive (no result: MCF10A rerep, SW480 rereplic, VP16 counter, RORg inh)
COc1ccc(/C=N/Nc2ncnc3sc4c(c23)CCCC4)cc1OC	MCF10A rerep inconclusive, SW480 rereplic inconclusive, KB-V1 cytotox inconclusive, KB-3-1 cytotox 18µM, VP16 counter 4µM, RORg inh 3.2µM
Cc1c(CCC(=O)NCCCn2ccnc2)c(=O)oc2c(C)c3occ(C(C)(C)C)c3cc12	MCF10A rerep inconclusive, SW480 rereplic 21µM
COc1ccc(C(=O)NCC(c2ccc3c(c2)OCO3)N2CCOCC2)cc1OC (stereo not given)	none (no result: MCF10A rerep, SW480 rereplic, VP16 counter, RORg inh)
CCC(C#CCN1CCCCC1)(CC)OCCC#N	none
Cc1ccc(NCc2nc3ccccc3n2C)cc1C	none
COc1cccc(/C=N/NC(=O)C(=O)N2CCCCCC2)c1O	SW480 rereplic inconclusive, VP16 counter 10µM, RORg inh 7.9µM
C=CCNC(=S)NNC(=O)C(CCC(C)C)CC(C)(C)O (stereo not given)	MCF10A rerep inconclusive, SW480 rereplic inconclusive, VP16 counter inconclusive, RORg inh 14µM
CCC(=O)NC(=S)Nc1ccc(NC(=O)c2ccco2)c(OC)c1	VP16 counter inconclusive, RORg inh 13µM
C=C1CN(C(C(=O)OC)C(C)C)S(=O)(=O)c2ccc(F)cc21 (stereo not given)	none (no result: MCF10A rerep, SW480 rereplic, KB-V1 cytotox, KB-3-1 cytotox)
CCC(C)(C#CCN1CCCCC1)OCCC#N (stereo not given)	SW480 rereplic 18µM
CCCCc1c(-c2cccc(OC)c2)ncn1CCc1ccccc1OC	KB-V1 cytotox 12µM, KB-3-1 cytotox inconclusive (no result: MCF10A rerep, SW480 rereplic, VP16 counter, RORg inh)
COc1ccc(-n2c(=O)c3ccccc3n(Cc3ccc(F)cc3Cl)c2=O)cc1OC	KB-V1 cytotox inconclusive (no result: MCF10A rerep, SW480 rereplic, VP16 counter, RORg inh)
O=C(/C=C/c1ccc(Cl)cc1)NC(=S)Nc1ccc(CN2CCOCC2)cc1	MCF10A rerep 20.6µM, VP16 counter 6.31µM, RORg inh 3.98µM

Screening data as filed in PubChem.
